# Assay outcomes from PubChem BioAssay.
# ELG1 repair inh: ELG1-dependent DNA repair inhibition | actives 2.3% (n = 330,000) | Potency, µM (series often up to 46.1 µM), without a hit: at the highest dose activity change, negative = inhibition, usual class: inhibitors | HEK293T ELG1-luciferase reporter, luminescence, 16 h; DNA damage induced by 5-fluorouridine; also: % is scaled to controls: 0 for no effect and ±100 for the full control effect; nearly all actives have a fitted effect of over 55% in size
#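 In this reporter screen, reduction of luminescence relative to DMSO vehicle indicated activity. Compounds and 5-fluorouridine were added together to 2,000 cells per well, incubated for 16 hr at 37 °C, then developed with ONE-Glo.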
# SMN2 splice up: SMN2 splice variant enhancement; HEK293 SMN2-luciferase splicing reporter, luminescence, 30-36 h; Potency, µM (titrated, usually from 46.1 µM), inactives show top-dose activity change, positive = activation, most hits filed as activators; actives 2.8% (n = 210,000); AID 1458; also: % of control where 0% means no effect; nearly all actives have a fitted effect of over 55% in size
#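 HEK293 cells carry an SMN2 minigene-luciferase reporter in which exon 7 inclusion puts luciferase in frame. Cells were seeded at 2000 cells/well, attached for 10-12 hours, then exposed to compounds for 30-36 hours at 37C before ONE-Glo luminescence.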
# NPC1 promoter act: activators of NPC1 promoter. Huh7 NPC1 promoter luciferase reporter, 24 h. Potency, µM (highest dose often 9.22 µM), without a hit: at the top dose activation, usual class: activators. actives 2.4% (n = 320,000). AID 485313; also: % of control where 0% means no effect; nearly all actives have a fitted effect of over 60% in size
#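 Huh7 reporter cells (NPC1 promoter driving luciferase) are dosed with compound for 24 h at 37 °C, 5% CO2; luciferase detection reagent is then added and luminescence measured after 10 min at ambient temperature.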
# FLuc modulator: firefly luciferase modulation, counter-screen for miR-21 project; purified FLuc, Km substrates, luminescence inhibition; P08659; actives 6.9% (n = 360,000); Potency, µM (titrated, usually from 57.5 µM), without a hit: top-dose activity change, negative = inhibition, usual class: inhibitors;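 also: plate controls were vehicle for no effect and reference inhibitor for full effect; nearly all actives have a fitted effect of over 55% in size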
# Target sequence (P08659 whole entry, looked up): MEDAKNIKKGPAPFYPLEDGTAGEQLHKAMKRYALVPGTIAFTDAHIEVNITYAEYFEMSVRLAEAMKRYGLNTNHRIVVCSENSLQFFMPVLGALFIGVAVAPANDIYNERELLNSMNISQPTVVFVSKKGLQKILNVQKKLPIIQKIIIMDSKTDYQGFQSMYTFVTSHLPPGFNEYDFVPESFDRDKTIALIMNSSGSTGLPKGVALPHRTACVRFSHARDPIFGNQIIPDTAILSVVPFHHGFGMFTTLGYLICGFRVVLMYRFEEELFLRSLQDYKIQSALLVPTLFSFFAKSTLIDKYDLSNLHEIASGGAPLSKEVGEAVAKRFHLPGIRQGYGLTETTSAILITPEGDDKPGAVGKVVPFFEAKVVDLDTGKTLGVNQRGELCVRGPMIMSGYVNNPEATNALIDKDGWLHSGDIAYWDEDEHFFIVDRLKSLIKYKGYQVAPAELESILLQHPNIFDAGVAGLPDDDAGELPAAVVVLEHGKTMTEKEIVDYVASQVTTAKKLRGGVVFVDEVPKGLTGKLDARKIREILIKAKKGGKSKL
#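 Biochemical qHTS of compounds, final roughly 60 µM downward over six points, against 10 nM purified firefly luciferase using Km concentrations of substrates (10 uM D-luciferin, 10 uM ATP) in Tris acetate pH 7.5 buffer; luminescence output.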
# ELG1 genotoxic: induces genotoxicity in HEK293T cells with luciferase-tagged ELG1; HEK293T ELG1-luciferase reporter, luminescence, 16 h; Potency, µM (top dose mostly 46 µM), inactives show at the top dose activity change, positive = activation, most hits filed as activators; actives 1.3% (n = 330,000); also: % of control where 0% means no effect; nearly all actives have a fitted effect of over 60% in size
#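 Step 1: seed 2,000 HEK293T ELG1-luciferase cells per well. Step 2: add compound or DMSO, incubate 16 hr at 37 °C. Step 3: ONE-Glo, 30 min at room temperature, read luminescence.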
# Rab9 prom act: Rab9 promoter activation. Huh7 Rab9 promoter-luciferase reporter, luminescence, 24 h. Potency, µM (titrated, usually from 9.22 µM), for inactives: at the highest dose activation, negative = inhibition, actives largely listed as activators. actives 2.8% (n = 320,000). AID 485297; also: % of control where 0% means no effect; nearly all actives have a fitted effect of over 60% in size
#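 Luminescence from Amplite-detected luciferase (10 minutes, ambient) reports Rab9 promoter activation. Before that, stable Rab9-luciferase Huh7 cells (1500/well, reduced-serum OP-MEM I plus 10% FBS) were exposed to compound for 24 hours at 37C.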
# The depositor's hits bear a star; ? = inconclusive; nt = no result shown. Only some compounds are listed: those with a hit (about 9.3% of all), similar ones and a draw of the others. Calls follow the shape of the dose curve; as a rule, active = well fitted curve in the direction sought with a large enough effect; inconclusive = small, poorly fitted or top-dose-only effect, or another doubt; inactive = no such curve, though single readings can be large; an effect the other way counts as inactive or inconclusive. Potency is read from the fitted curve at half-maximal effect.
SMILES,ELG1 repair inh,SMN2 splice up,NPC1 promoter act,FLuc modulator,ELG1 genotoxic,Rab9 prom act
O=C(Nc1cccnc1)c1sc2cccc(F)c2c1Cl,?,?,?,8.49µM*,-2.7%,?
O=C(CSCc1ccccc1Cl)Nc1ccc2c(c1)OCCO2,?,45.1%,1.78µM*,6.75µM*,?,1.58µM*
CC(/C=N/Nc1nnc(C)c(=O)[nH]1)=C\c1ccccc1,?,?,?,12µM*,15.2%,?
COc1ccc2nc(NC(=O)c3cccc(N4C(=O)CCC4=O)c3)sc2c1,1.4%,nt,1.9%,0.849µM*,3.8%,2.2%
Cn1c(=O)n(C)c2cc(N3CCOCC3)c(NS(=O)(=O)c3ccc(C(C)(C)C)cc3)cc21,nt,-3.9%,nt,-1.4%,nt,nt
C=CCn1c(CCNC(=O)c2ccccc2F)nnc1SCC(=O)Nc1nc2ccccc2s1,?,-23.0%,-2.7%,-18.8%,-3.4%,-0.4%
O=C(CSc1nccn1Cc1ccc(F)cc1)Nc1ccc(F)cc1F,23.1µM*,nt,2.3%,0.9%,-9.2%,9.9%
O=C(Nc1ccc(Cl)cc1)c1ccc2c(c1)OCO2,?,4.47µM*,0.398µM*,1.35µM*,?,?
O=C(N/N=C/c1cccs1)c1[nH]ncc1Br,?,nt,3.55µM*,21.3µM*,16.4µM*,3.98µM*
Cc1[nH]n(-c2cccc(Cl)c2)c(=O)c1C=NCc1ccco1,?,12.6µM*,2µM*,1.51µM*,9.2µM*,1.12µM*
O=C(Nc1ccc(-c2nc3cccnc3s2)cc1)c1ccc(Cl)nc1,?,nt,0.891µM*,?,9.9%,0.708µM*
COc1ccccc1OCCCC(=O)Nc1nccs1,?,nt,?,12µM*,?,2.24µM*
COc1ccccc1OCc1csc(N)n1,-2.3%,13.9%,-1.4%,4.1%,-1.7%,16.1%
C=CCOc1ccccc1CNc1cccc(F)c1,13.7%,-5.9%,0.5%,1.6%,3.4%,-1.4%
O=c1c2cc3c(cc2nc2sc(Nc4ccc(F)cc4F)nn12)OCO3,nt,4.1%,nt,?,nt,nt
CS(=O)(=O)Nc1ccc(C(=O)Nc2ccc3c(c2)OCO3)cc1,?,11.0%,26.7%,?,?,?
N/C(=N\O)c1ccc(NC(=O)c2ccc(Br)o2)cc1,?,18.5%,?,16.9µM*,23.1µM*,?
O=C(NCc1ccccn1)c1cccc(NS(=O)(=O)c2cccc(Cl)c2)c1,2.8%,12.6%,-4.5%,-1.2%,-1.9%,-3.9%
C=CCOc1ccccc1CNc1ccc2c(c1)OCCO2,?,-28.9%,?,0.849µM*,?,?
Cc1ccc(C(=O)Nc2cccc(S(=O)(=O)N(C)c3ccccc3)c2)o1,?,nt,0.4%,-17.3%,-9.4%,1.4%
Cc1nnc(SCC(=O)c2ccc(Br)cc2)s1,-1.3%,-7.6%,9.8%,16.9µM*,-0.8%,17.0%
COC(=O)c1c(C)[nH]c(C(=O)C(C)OC(=O)c2cc(C)oc2C)c1C (stereo unspecified),-6.8%,nt,-2.5%,4.3%,-0.6%,-13.8%
CCOc1ccc(Cl)cc1/C=N/NC(=O)c1ccccc1,1.1%,2.7%,2.3%,-11.2%,-1.3%,-0.9%
Cc1ccc(N(Cc2ccccc2)C(=O)c2ccc(F)cc2)cc1,-2.1%,nt,1.5%,-0.3%,3.6%,0.0%
Fc1ccc(NC(=S)N2CCCC(c3ccccc3)=N2)cc1,-4.0%,nt,-1.8%,-0.5%,-3.8%,-3.9%
